Screens (PubChem BioAssay)
Hits are enriched below; roughly 4% of the tested compounds scored in any of these assays.
GDH-TPI inh = inhibits GDH-TPI coupling enzymes, artifact for Mtb FBA screen; GDH-TPI coupled enzyme counterscreen, NADH absorbance; inhibition, % at 4.8 µM; hit rate 1.2% among 360,000
CCHF vOTU inh = blocks the CCHF virus ovarian tumor domain protease; hit rate 0.55% among 370,000; CCHFV vOTU protease, Pep-AMC fluorescence; AID 651958; inhibition, % at 11.5 µM
MazEF act = increases E. coli MazEF RNase cleavage of RNA; hit rate 0.32% among 350,000; AID 504720; FAM/BHQ RNA-DNA oligo cleavage fluorescence, 5 h; activation, % at 20 µM; in the data active = activation above about 50%
Target sequence (P0AE70 whole entry, looked up): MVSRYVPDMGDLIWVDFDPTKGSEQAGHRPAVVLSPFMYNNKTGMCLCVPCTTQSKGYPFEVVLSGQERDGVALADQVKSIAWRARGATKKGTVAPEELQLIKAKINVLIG
Mtb betalactam = beta-lactam sensitization of Mtb H37Rv; M. tuberculosis H37Rv growth with meropenem, percent inhibition; inhibition, % at 25 µM; hit rate 0.27% among 330,000; call rule not given here;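 also: growth measured after seven days incubation then overnight dye step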
Mtb FBA inh = Mtb fructose-bisphosphate aldolase inhibition; P9WQA3; purified M. tuberculosis FBA, fluorescence read-out; inhibition, % at 1 µM; hit rate 2.3% among 360,000; in the data active = inhibition above about 27%
Target sequence (P9WQA3 whole entry, looked up): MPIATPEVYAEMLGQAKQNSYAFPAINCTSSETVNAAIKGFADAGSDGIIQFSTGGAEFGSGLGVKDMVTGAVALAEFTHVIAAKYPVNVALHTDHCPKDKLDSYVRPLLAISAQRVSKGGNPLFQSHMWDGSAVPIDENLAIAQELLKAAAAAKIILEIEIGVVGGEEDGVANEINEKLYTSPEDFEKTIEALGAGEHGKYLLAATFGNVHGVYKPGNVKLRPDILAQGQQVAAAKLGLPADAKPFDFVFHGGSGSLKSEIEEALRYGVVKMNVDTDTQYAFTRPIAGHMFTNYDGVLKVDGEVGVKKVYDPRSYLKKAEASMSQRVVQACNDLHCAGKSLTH
Hits are given with their value. Rule as the data show it, unless noted: active = inhibition above about 30%; inactive = the rest.

`CC[C@@]1(O)C(=O)OCc2c1cc1n(c2=O)Cc2cc3c(CN(C)C)c(O)ccc3nc2-1` gave GDH-TPI inh 34, CCHF vOTU inh inactive, MazEF act inactive, Mtb betalactam inactive and Mtb FBA inh inactive.
For O=C(CCNc1ccc(F)cc1)c1cc2ccccc2o1 the results were GDH-TPI inh inactive, CCHF vOTU inh inactive, MazEF act inactive, Mtb betalactam inactive and Mtb FBA inh inactive.
CCc1nnc(NC(=O)CSc2nc3cc4c(cc3cc2C)OCCO4)s1 was read as GDH-TPI inh inactive, CCHF vOTU inh inactive, MazEF act 55.4, Mtb betalactam inactive and Mtb FBA inh inactive.
Screening CCCNC(=O)C[C@H]1CC[C@H]2[C@@H](COc3ccc(NC(=O)Nc4ccccc4)cc3C(=O)N2C)O1 returned CCHF vOTU inh inactive.
COc1ccc2c(C)c(CCC(=O)NCCCN3CCCC3=O)c(=O)oc2c1C was read as GDH-TPI inh inactive, CCHF vOTU inh inactive, MazEF act inactive, Mtb betalactam inactive and Mtb FBA inh 116.
For CCOC(=O)c1ccc(N2C(=O)C(O)=C(C(C)=O)C2c2ccc([N+](=O)[O-])cc2)cc1 (stereo not given) the results were GDH-TPI inh 32, CCHF vOTU inh inactive, MazEF act inactive, Mtb betalactam inactive and Mtb FBA inh inactive.
Screening CCC1=CC(c2ccccc2)n2ncnc2N1 (stereo not given) returned GDH-TPI inh inactive, CCHF vOTU inh inactive, MazEF act inactive, Mtb betalactam inactive and Mtb FBA inh 35.
For Nc1c(C(=O)NCCN2CCOCC2)c2nc3ccccc3nc2n1-c1ccccc1 the results were GDH-TPI inh inactive, CCHF vOTU inh inactive, MazEF act inactive, Mtb betalactam inactive and Mtb FBA inh 149.
Screening C=CCc1cc(/C=C2/NC(=O)N(CC(=O)OC)C2=O)cc(OC)c1O returned GDH-TPI inh 32, CCHF vOTU inh inactive, MazEF act inactive, Mtb betalactam inactive and Mtb FBA inh inactive.
C/C(=N/NC(=O)c1ccncc1)c1cc2ccc(O)cc2oc1=O was read as GDH-TPI inh inactive, CCHF vOTU inh inactive, MazEF act active, Mtb betalactam inactive and Mtb FBA inh active.
Screening CCCc1cc(=O)oc2c3c(cc(OCC(=O)N4CCC[C@H]4C(=O)O)c12)OC(C)(C)CC3 returned GDH-TPI inh inactive, CCHF vOTU inh inactive, MazEF act inactive, Mtb betalactam inactive and Mtb FBA inh active.
For CC(=O)Oc1ccc2cc(-c3cccnc3)c(=O)oc2c1 the results were GDH-TPI inh inactive, CCHF vOTU inh inactive, MazEF act inactive and Mtb FBA inh active.
C/C(=N\Nc1nc2ccccc2[nH]1)c1ccc2c(c1)OCO2 was read as GDH-TPI inh 31, CCHF vOTU inh inactive, MazEF act inactive, Mtb betalactam inactive and Mtb FBA inh inactive.
CC(C)C[C@H](NC(=O)c1cccs1)C(=O)N1CCC[C@H]1C(=O)NCc1ccccc1 was read as CCHF vOTU inh inactive.
For O=C(Cn1c(=O)c2cccn2c2cccnc21)N1CCN(c2ccc(Cl)cc2)CC1 the results were GDH-TPI inh inactive, MazEF act inactive, Mtb betalactam inactive and Mtb FBA inh inactive.
Screening CCCCCOc1ccc(/C=N/NC(=O)CSc2nnc(-c3ccc(OC)cc3)n2-c2ccc(C)cc2)cc1 returned CCHF vOTU inh inactive.
Cc1nc2c(C(=O)N3CCN(c4ccccn4)CC3)cnn2c(C)c1Cc1cccc(Cl)c1 was read as GDH-TPI inh inactive, CCHF vOTU inh inactive, MazEF act inactive, Mtb betalactam inactive and Mtb FBA inh inactive.
Screening C=CCN=C1NC(c2ccc(C(F)(F)F)cc2)C(C(=O)OC)=C(C)N1C (stereo not given) returned CCHF vOTU inh inactive.
Cc1oc2cc3oc(=O)c(CC(=O)NCCCC(=O)O)c(C)c3cc2c1C was read as GDH-TPI inh inactive, CCHF vOTU inh inactive, MazEF act inactive, Mtb betalactam inactive and Mtb FBA inh inactive.
Screening CCN(CC)c1ccc2cc(-c3nc(-c4ccc(OC)cc4)cs3)c(=O)oc2c1 returned CCHF vOTU inh inactive, MazEF act inactive and Mtb betalactam inactive.
Screening CCc1cc2c(=O)c(-c3ccc4c(c3)OCO4)coc2c(CN(C)C)c1O returned GDH-TPI inh inactive, CCHF vOTU inh inactive, MazEF act inactive, Mtb betalactam inactive and Mtb FBA inh inactive.
`COC(=O)[C@]12C[C@H](CC(=O)NCCCCc3ccccc3)C(=O)N(Cc3ccc(Cl)cc3Cl)C1=C[C@H](C(C)(C)C)O[C@@H]2C` gave CCHF vOTU inh inactive.
Screening Cn1nc2c3cc(F)ccc3n(Cc3ccc(F)cc3)cc-2c1=O returned GDH-TPI inh inactive, CCHF vOTU inh inactive, MazEF act inactive, Mtb betalactam inactive and Mtb FBA inh inactive.
`CC(C)c1[nH]nc2c1C(c1ccc(F)cc1)N(Cc1ccccc1)C2=O` (stereo not given) gave CCHF vOTU inh inactive.
COc1ccc(OC)c(CN2C(=O)CSCC2(C)c2nnnn2C2CCCC2)c1 (stereo not given) was read as CCHF vOTU inh inactive.
CC1(C)Cc2c(cnn2-c2ccc(F)cc2)C(NC(=O)c2ccc(=O)oc2)C1 (stereo not given) was read as GDH-TPI inh 41, CCHF vOTU inh inactive, MazEF act inactive, Mtb betalactam inactive and Mtb FBA inh inactive.
For Nc1nonc1-c1nc2ccccc2n1CC(=O)N/N=C/c1ccc(-c2cccc(C(=O)O)c2)o1 the results were GDH-TPI inh inactive, CCHF vOTU inh inactive, MazEF act inactive and Mtb FBA inh inactive.
O=C(NC1CCCCN(Cc2ccc(Cl)cc2)C1=O)c1cccs1 (stereo not given) was read as CCHF vOTU inh inactive.
`COCCn1c(O)c(/C=N/NC(=O)CSC(=S)N2CCCC2)c(=O)[nH]c1=S` gave GDH-TPI inh 31.6, CCHF vOTU inh inactive, MazEF act inactive, Mtb betalactam inactive and Mtb FBA inh inactive.
For Cc1ccc(-c2c(C#N)c(N)n(-c3ccccc3)c(=O)c2C#N)cc1 the results were GDH-TPI inh 40, CCHF vOTU inh inactive, MazEF act inactive, Mtb betalactam inactive and Mtb FBA inh inactive.
For CC(C)NC(=O)Cn1cc(C(=O)COc2ccccc2)c2ccccc21 the results were GDH-TPI inh inactive, CCHF vOTU inh inactive, MazEF act inactive, Mtb betalactam inactive and Mtb FBA inh inactive.
For CCC(NC(=O)Cn1c(-c2ccccc2)cc(C(C)=O)c1C)c1ccccc1 (stereo not given) the results were CCHF vOTU inh inactive.
Cc1cc(C)n2cc(CSCc3ccco3)nc2n1 was read as GDH-TPI inh inactive, CCHF vOTU inh inactive, MazEF act inactive, Mtb betalactam inactive and Mtb FBA inh inactive.
`CON(C)C(=O)[C@H]1C[C@@H]2[C@H](C[C@@H](c3ccccc3)[C@H]1C)N(c1ccc(F)cc1)C(=O)N2CCCOc1ccccc1` gave CCHF vOTU inh inactive.
Screening Cc1nn(-c2ccccc2)c2nc(N)c(C(N)=O)cc12 returned GDH-TPI inh inactive, CCHF vOTU inh inactive, MazEF act inactive, Mtb betalactam inactive and Mtb FBA inh 71.1.
Screening CCCC(=O)NC1=C(N2CC2)C(=O)C(NC(=O)CCC)=C(N2CC2)C1=O returned GDH-TPI inh 33, CCHF vOTU inh inactive, MazEF act inactive and Mtb FBA inh inactive.
For CN1CCc2c(sc(NC(=O)C3CCCN3S(=O)(=O)c3ccc(Cl)s3)c2C(N)=O)C1 (stereo not given) the results were GDH-TPI inh inactive, CCHF vOTU inh inactive, MazEF act inactive, Mtb betalactam inactive and Mtb FBA inh inactive.
